Bioassay records: PubChem, National Center for Advancing Translational Sciences (NCATS)
The entries come from a sample that favours hits as a whole.
HT1080NT lethal – kills 2HG-producing HT-1080-NT fibrosarcoma cells; Potency, µM (top dose mostly 46.1 µM), for inactives: at the top dose activity, negative = less viability, most hits filed as cytotoxic; HT-1080-NT fibrosarcoma viability, CellTiter-Glo ATP luminescence, 48 h; AID 686970; hit rate 1.6% among 360,000;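 further: NT is the 2HG producing partner of a matched IDH1 knockdown line; potency means the concentration at half of the fitted maximal effect; 0% = DMSO-treated cells and -100% = media-only wells without cells; nearly all actives have a fitted effect of over 55% in size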
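Read-out is CellTiter-Glo luminescence after 10 minutes at room temperature, following 48 hours' compound treatment of HT-1080-NT cells (750 cells/well, RPMI, 5% FBS, 37 degrees C).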
DT40 TDP1 no CPT – qHTS for Inhibitors of human tyrosyl-DNA phosphodiesterase 1 (TDP1): qHTS in cells in absence of CPT | DT40 Tdp1-/- hTDP1 cells, no CPT, ATP luminescence, 48 h | Potency, µM (top dose mostly 46.2 µM), inactives show at the top dose activity change, negative = growth inhibition, actives largely listed as inhibitors | hit rate 15% among 420,000 | AID 686978, 2013; further: potency means the concentration at half of the fitted maximal effect; nearly all actives have a fitted effect of over 55% in size
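Growth of hTDP1-complemented DT40 Tdp1-knockout cells is measured by ATP luminescence after at least 48 hr compound exposure at 37 °C, with DMSO substituting for the 20 nM CPT used in the parallel screen.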
12-LOX inh – inhibitors of human 12S-lipoxygenase ALOX12. purified 12hLO, xylenol orange hydroperoxide absorbance. Potency, µM (doses to about 108 µM), for the others: at the top dose activity change, negative = inhibition, usual class: inhibitors. P18054. hit rate 1.1% among 580,000; further: potency means the concentration at half of the fitted maximal effect
Target sequence (P18054 whole entry, looked up): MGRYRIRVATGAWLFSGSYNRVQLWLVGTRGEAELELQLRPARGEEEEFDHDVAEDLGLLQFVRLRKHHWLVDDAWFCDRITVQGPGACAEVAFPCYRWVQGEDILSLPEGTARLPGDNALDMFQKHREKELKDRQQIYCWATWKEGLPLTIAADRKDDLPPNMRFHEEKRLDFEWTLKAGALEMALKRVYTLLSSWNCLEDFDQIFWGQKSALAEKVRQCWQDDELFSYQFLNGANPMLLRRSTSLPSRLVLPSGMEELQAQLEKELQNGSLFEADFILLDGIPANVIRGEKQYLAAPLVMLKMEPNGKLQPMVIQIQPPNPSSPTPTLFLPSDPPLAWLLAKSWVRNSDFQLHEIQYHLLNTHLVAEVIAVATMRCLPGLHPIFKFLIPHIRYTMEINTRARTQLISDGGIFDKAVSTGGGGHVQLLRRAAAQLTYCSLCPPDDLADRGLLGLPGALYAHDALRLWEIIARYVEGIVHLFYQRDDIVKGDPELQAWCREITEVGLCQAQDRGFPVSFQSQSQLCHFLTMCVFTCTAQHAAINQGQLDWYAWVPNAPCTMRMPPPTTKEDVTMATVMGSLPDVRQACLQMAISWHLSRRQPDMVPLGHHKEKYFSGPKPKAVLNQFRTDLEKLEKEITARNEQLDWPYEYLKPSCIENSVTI
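Hydroperoxide product was detected by ferrous iron/xylenol orange as the 573 to 405 nm absorbance ratio. Arachidonic acid at 40 uM (final) was turned over for 30 min at room temperature by 150 nM human 12hLO, pH 7.0 Hepes buffer, after 15 min compound preincubation.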
HT1080 IDH1KD tx – kills HT-1080 cells with IDH1 knockdown | Potency, µM (doses to about 46.1 µM), inactives show at the top dose activity, negative = toxicity, usual class: cytotoxic | HT-1080 IDH1 knockdown viability, ATP luminescence, 48 h | AID 686971 | hit rate 2% among 360,000;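 further: potency means the concentration at half of the fitted maximal effect; 0% = DMSO wells and -100% = cell-free medium wells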
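Assay cells: HT-1080 with IDH1 knockdown, 750 per well, RPMI/5% FBS. Exposure: 48 h at 37 °C following 2 h pre-incubation. Read: CellTiter-Glo luminescence; fitted concentration-response, curve class assigned.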
TDP1 cell CPT – growth inhibition of DT40 Tdp1-/-;hTDP1 cells with camptothecin (screen for TDP1 inhibitors). chicken DT40 Tdp1-/-;hTDP1 cells + 20 nM CPT, ATP luminescence, 48 h. Potency, µM (highest dose often 46.2 µM), without a hit: top-dose activity change, negative = growth inhibition, usual class: inhibitors. hit rate 12% among 420,000. AID 686979; further: potency means the concentration at half of the fitted maximal effect; nearly all actives have a fitted effect of over 55% in size
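Chicken DT40 Tdp1-/- cells complemented with human TDP1, 400 cells/well, exposed to compounds plus 20 nM camptothecin for at least 48 h at 37 C; viability read as ATP content by CellTiter-Glo luminescence.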
IL-1B inflam inh – inhibitors of inflammasome signaling (IL-1 beta secretion) | hit rate 4.7% among 360,000 | THP-1 LPS/ATP IL-1B secretion, AlphaLISA, 16 h; hits give low values | activity change, % at 57.5 µM; in the data active means activity change below about -50%; inconclusive means mostly about -30% to -49%
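THP-1 cells pretreated 1 hr with compounds (up to 57.5 uM final), then stimulated with LPS (250 ng/mL final) plus ATP (1.25 mM final); secreted IL-1B measured by AlphaLISA after 16 hr, decreased signal indicating inhibition.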
Active calls of the source: *; ? = inconclusive; · = no result given; ! = not confirmed by another sample; [ ] = dose if it differs, or a comment. Unless noted, the call rests on the fitted dose curve; in most records, active means well fitted curve in the direction sought with a large enough effect; inconclusive means small, poorly fitted or top-dose-only effect, or another doubt; inactive means no such curve, though single readings can be large; an effect the other way counts as inactive or inconclusive. Unless noted, on the % scale 0 is the no-effect control and ±100 the full control effect.

SMILES	HT1080NT lethal	DT40 TDP1 no CPT	12-LOX inh	HT1080 IDH1KD tx	TDP1 cell CPT	IL-1B inflam inh
N#C/C(=C\c1ccc(O)c(O)c1)C(=O)NCCCc1ccccc1	?	4.1µM*	28µM*!	?	?	-5
COc1ccc(-c2nc3cc(NC(=O)Cc4ccc(Cl)cc4)ccc3o2)cc1OC	·	13µM*	?	·	16µM*	·
COc1ccc(CCNCCN2CCOCC2)cc1	3%	-14%	?	5%	3%	6
O=S(=O)(Cc1ccccc1)N[C@H]1CO[C@H]2[C@@H]1OC[C@@H]2n1nnnc1Oc1ccc(-n2ccnc2)cc1	·	·	58%	·	·	·
Cc1ccc(C)c(OCC(O)Cn2nnc(-c3cccnc3)n2)c1C (stereo not drawn)	·	·	-15%	·	·	·
N#Cc1cc2c([nH]c1=S)CCCCCC2	15%	-12%	16µM*	20%	-22%	30
Cc1ncsc1C(=O)N1CC(CNC(=O)C2CCOCC2)C2(C1)CN(c1ccccc1)C2 (stereo not drawn)	·	·	1%	·	·	·
COc1cccc(-c2cc(C(=O)N3CCCC3c3nncn3C(C)C)[nH]n2)c1 (stereo not drawn)	·	·	37%	·	·	·
Cc1cccc(Cn2c(COc3ccc(Cl)cc3)nc3ccccc32)c1	·	16µM*	-11%	·	23µM*	·
CCN(CC)S(=O)(=O)c1cccc(-c2nnc(SCCOc3ccccc3C)o2)c1	-6%	?	6%	-10%	?	-7
Cc1cc(NC(=O)c2cc3n(n2)C(C(F)(F)F)CC(c2ccc(Cl)c(Cl)c2)N3)no1 (stereo not drawn)	-11%	21µM*	?	-19%	?	8
Cc1cscc1-c1ccc(C(=O)Nc2c(C)cccc2C)o1	-29%	4.6µM*	?	?	3.7µM*	?
CCOc1ccc2nc(NC3=NC(c4ccc(OC)cc4)CC(=O)N3)nc(C)c2c1 (stereo not drawn)	?	21µM*	?	?	23µM*	-103*
COc1ccc(C(=O)/C=C/C(=O)N(CC(=O)NC2CCCCC2)Cc2ccccc2)c(O)c1	3.7µM*	2.1µM*	-11%	3.7µM*	1.5µM*	-100*
CCC(=O)Nc1ccc(C2(C(=O)N(C)C)CCC2)cc1	·	·	44%	·	·	·
COc1cc(OC)cc(-c2nc3n(n2)C(c2ccccc2)C(C(N)=O)=C(C)N3)c1 (stereo not drawn)	·	-27%	0%	·	-20%	·
Cc1cccc(N(C(=O)c2snc(C(N)=O)c2N)C(C(=O)NCC2CCCO2)c2ccc(N(C)C)cc2)c1 (stereo not drawn)	14%	?	19%	14%	29µM*	-16
Cc1ccc(S(=O)(=O)N2CCN(CCNC(=O)c3ccc(C(F)(F)F)cc3)CC2)cc1	·	·	16µM*	·	·	·
COCCNC(=O)c1ccc2c(=O)n(CCOC)c(SCC(=O)c3c[nH]c4ccccc34)nc2c1	·	13µM*	12%	·	23µM*	·
O=C(N/N=C\c1ccc(-c2ccc([N+](=O)[O-])cc2)o1)C1COc2ccccc2O1 (stereo not drawn)	-4%	23µM*	-23%	-15%	?	-22
COc1ccc(NC(=O)CCn2c(=O)c3cccn3c3cccnc32)cc1Cl	·	-24%	0%	·	0%	·
CC(=O)c1ccc(OCc2cc(C(=O)N3CCC(c4ccncc4)CC3)no2)cc1	18µM*	5.8µM*	-2%	23µM*	12µM*	-12
COc1ccc(-n2ncc3c(NCCN4CCOCC4)ncnc32)cc1	9%	-3%	·	9%	-6%	7
CCC/C(C#Cc1ccc(N(C)C)cc1)=C1/c2ccccc2C(=O)N1c1ccccc1	2%	16µM*	-23%	1%	15µM*	4
N#CC(C(=O)Cc1ccc(Cl)cc1)C(=O)Nc1ccccc1Cl (stereo not drawn)	·	·	4%	·	·	·
SMILES	HT1080NT lethal	DT40 TDP1 no CPT	12-LOX inh	HT1080 IDH1KD tx	TDP1 cell CPT	IL-1B inflam inh
COc1cccc2cc(C(=O)Nc3ccc(C)cc3)c(=O)oc12	·	-1%	?	·	-6%	·
FC(F)c1nc2nc(Cl)c(Cl)nc2[nH]1	-13%	?	-8%	?	16µM*	41
OCC1(CCc2ccccc2)CCCN(CCCc2ccccc2)C1 (stereo not drawn)	-10%	?	?	?	?	-73*
Cc1ccc(CN2CCCN(c3ccc(C(=O)N4CCOCC4)cc3)C2=O)cc1	·	·	-5%	·	·	·
O=c1n(-c2ccc(F)cc2F)nc2n1CCN(Cc1cccc3ccccc13)C2	·	·	28µM*	·	·	·
COC(=O)/C=C1\S/C(=N/NC(=O)c2ccccc2)NC1=O	1%	-4%	70%	1%	-9%	-2
COC(=O)C1C(=O)C2=C(CC1C)NC(C)=C(C(=O)OC(C)C)C2c1ccc(C)o1 (stereo not drawn)	0%	-1%	22%	0%	-10%	6
CC(=O)Nc1ccc(NC(=O)CSc2nnc(-c3ccccc3Cl)n2Cc2ccco2)cc1	·	·	2%	·	·	·
Cc1cccc(OCCN2C(=O)c3ccccc3C2=O)c1	4%	9%	-1%	4%	-13%	49
CCOC(=O)c1c(NC(=O)c2ccc(C)cc2)sc2c1CCCCC2	·	5%	-15%	·	10%	·
O=C(NCCc1ccccc1)C1CN(S(=O)(=O)C2CC2)CC12CCCCC2 (stereo not drawn)	·	·	30%	·	·	·
CCOC(=O)[C@]12CCCC=C1N(Cc1ccc(Cl)cc1Cl)C(=O)[C@H](CC(=O)NCCCOC)C2	-15%	16µM*	4%	-29%	?	-14
O=C(CCCn1c(=S)[nH]c2ccccc2c1=O)NCCSCc1ccccc1	-1%	?	0%	-3%	23µM*	-17
Cc1ccc(Cl)cc1NC(=S)N(CCCN1CCN(C)CC1)Cc1ccco1	-19%	2%	2%	-6%	10%	?
CSc1cccc(NC(=O)N[C@H]2C[C@@H](C(=O)N[C@@H](CCCNC(=O)C=C(C)C)C(N)=O)N(C(=O)C=C(C)C)C2)c1	·	·	15%	·	·	·
